# In PubChem BioAssay (Tox21):
# “And” between values parts separate entries of the source, which are not always exact repeats. Identical values can stand only once. Records with an inconclusive call do not appear. Entries that show only a call come without a potency. The source holds several records for some structures; these can differ, active in one and inactive in another. The source made the active and inactive calls. Unless noted, the call rests on the fitted dose curve; in most records, active means well fitted curve in the direction sought with a large enough effect in the repeat runs; inconclusive means weak or mixed curves; inactive means no such curve, though single readings can be large; an effect the other way counts as inactive or inconclusive.
# Key:
# [1] = qHTS assay to identify small molecule antagonists of the glucocorticoid receptor (GR) signaling pathway - cell viability counter screen (AID 720693); further: nearly all actives have a fitted effect of over 55% in size; further: potency means the concentration at half of the fitted maximal effect
# [2] = qHTS assay to identify small molecule antagonists of the androgen receptor (AR) signaling pathway - cell viability counter screen (AID 743033; further: nearly all actives have a fitted effect of over 45% in size; further: potency means the concentration at half of the fitted maximal effect)
# [3] = biological target: Androgen receptor (Homo sapiens) (UniProt P10275); assay: qHTS assay to identify small molecule antagonists of the androgen receptor (AR) signaling pathway (AID 743035; active means well fitted inhibition curve with a large enough effect in the signal ratio in the repeat runs, not every such curve was filed as active; the % refers to the signal ratio; further: potency means the concentration at half of the fitted maximal effect)
# Summary of the method: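 Antagonist mode: AR-bla HEK293 cells co-treated with test compounds and agonist R1881 for 16 h at 37C, 5% CO2. Beta-lactamase activity read as FRET fluorescence after 2 h room-temperature substrate loading.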
# [4] = biological target: Androgen receptor (Homo sapiens) (UniProt P10275); assay: qHTS assay to identify small molecule agonists of the androgen receptor (AR) signaling pathway (AID 743036; active means well fitted activation curve with a large enough effect in the signal ratio in the repeat runs, with a control signal flat, not every such curve was filed as active; the % refers to the signal ratio)
# Summary of the method: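 In this Tox21 qHTS, 2,000 HEK293 AR-bla cells per well were incubated with compounds for 16 h at 37C and 5% CO2. Fluorescence intensity was recorded 2 h after adding LiveBLAzer B/G FRET substrate at room temperature.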
# [5] = biological target: Androgen receptor (Homo sapiens) (UniProt P10275); assay: qHTS assay to identify small molecule agonists of the androgen receptor (AR) signaling pathway using the MDA cell line (AID 743040; further: nearly all actives have a fitted effect of over 20% in size)
# Summary of the method: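 Luciferase agonist assay: 16 h compound exposure at 37C without CO2 in MDA-kb2 AR-luc cells, whose MMTV promoter responds to both AR and GR. Luminescence measured after 30 min room-temperature incubation with ONE-Glo.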
# [6] = qHTS assay to identify small molecule antagonists of the androgen receptor (AR) signaling pathway using the MDA cell line - cell viability counter screen (AID 743041; further: nearly all actives have a fitted effect of over 45% in size; further: potency means the concentration at half of the fitted maximal effect)
# Summary of the method: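 Viability read by CellTiter-Fluor fluorescence in the same wells as the antagonist screen, added after 15.5 h of a 16 h, 37C exposure. Human breast carcinoma MDA-kb2 AR-luc cells, compounds co-dosed with agonist R1881.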
# [7] = biological target: Androgen receptor (Homo sapiens) (UniProt P10275); assay: qHTS assay to identify small molecule antagonists of the androgen receptor (AR) signaling pathway using the MDA cell line (AID 743042; further: nearly all actives have a fitted effect of over 55% in size; further: potency means the concentration at half of the fitted maximal effect)
# Summary of the method: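 Antagonist mode: compounds plus R1881 agonist added to MDA-kb2 AR-luc cells, incubated 16 h at 37C. Luciferase reporter luminescence quantified, with multiplexed CellTiter-Fluor readout for cell viability.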
# [8] = qHTS assay for identifying genotoxic compounds that show differential cytotoxicity against isogenic chicken DT40 cell lines with known DNA damage response pathways - Rad54/Ku70 mutant cell line (AID 743015); further: nearly all actives have a fitted effect of over 60% in size; further: potency means the concentration at half of the fitted maximal effect
# [9] = qHTS assay for identifying genotoxic compounds that show differential cytotoxicity against isogenic chicken DT40 cell lines with known DNA damage response pathways - Rev3 mutant cell line (AID 743014); further: nearly all actives have a fitted effect of over 55% in size; further: potency means the concentration at half of the fitted maximal effect
# [10] = qHTS assay for identifying genotoxic compounds that show differential cytotoxicity against isogenic chicken DT40 cell lines with known DNA damage response pathways - wild type cell line (AID 743012); further: potency means the concentration at half of the fitted maximal effect; nearly all actives have a fitted effect of over 60% in size
# Summary of the method: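 Viability by ATP luminescence (CellTiter-Glo, 30 min RT) after 40 h compound treatment at 37 C/5% CO2, using 300 parental DNA repair-proficient DT40 cells per well.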
# Chain of Androgen receptor (Homo sapiens) (P10275 whole entry, looked up): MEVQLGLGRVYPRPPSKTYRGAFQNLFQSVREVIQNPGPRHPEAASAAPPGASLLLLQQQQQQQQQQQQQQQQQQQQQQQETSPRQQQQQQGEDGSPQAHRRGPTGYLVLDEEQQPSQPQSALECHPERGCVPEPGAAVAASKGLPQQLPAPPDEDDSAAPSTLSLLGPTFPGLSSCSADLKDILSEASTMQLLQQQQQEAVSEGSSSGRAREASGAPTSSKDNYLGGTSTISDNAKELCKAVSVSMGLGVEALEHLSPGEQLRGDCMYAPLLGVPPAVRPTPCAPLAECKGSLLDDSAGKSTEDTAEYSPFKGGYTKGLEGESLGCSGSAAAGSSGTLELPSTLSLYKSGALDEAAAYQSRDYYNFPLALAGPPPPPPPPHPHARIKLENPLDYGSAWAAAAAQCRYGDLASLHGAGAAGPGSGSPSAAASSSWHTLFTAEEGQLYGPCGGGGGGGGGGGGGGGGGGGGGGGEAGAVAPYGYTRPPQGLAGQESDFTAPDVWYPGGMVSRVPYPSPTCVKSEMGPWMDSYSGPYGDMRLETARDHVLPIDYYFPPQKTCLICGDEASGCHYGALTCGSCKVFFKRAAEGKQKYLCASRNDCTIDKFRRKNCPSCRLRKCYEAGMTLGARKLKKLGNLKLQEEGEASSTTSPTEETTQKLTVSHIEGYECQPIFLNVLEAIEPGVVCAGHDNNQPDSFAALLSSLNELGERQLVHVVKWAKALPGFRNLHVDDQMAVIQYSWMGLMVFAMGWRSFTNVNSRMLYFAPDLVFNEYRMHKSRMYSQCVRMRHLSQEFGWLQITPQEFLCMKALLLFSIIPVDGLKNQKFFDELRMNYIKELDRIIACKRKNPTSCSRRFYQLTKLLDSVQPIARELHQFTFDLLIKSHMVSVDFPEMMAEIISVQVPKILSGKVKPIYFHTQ
smiles,measurement,setting,value
C=CC(=O)OCCC#N,Potency,[1],inactive
same,Potency,[2],inactive
same,Potency,[3],inactive
same,outcome,[4],inactive
same,Potency,[5],inactive
same,Potency,[6],inactive
same,Potency,[7],inactive
CCCC(CC)CCCCCCCN (stereo unspecified),Potency,[1],inactive
same,Potency,[8],inactive
same,Potency,[2],inactive
same,Potency,[6],inactive
Nc1cc(Cl)c([N+](=O)[O-])cc1O,Potency,[1],inactive
same,Potency,[2],inactive
COc1ccccc1OCCNCC(O)COc1cccc2[nH]c3ccccc3c12 (stereo unspecified),Potency,[1],inactive
same,Potency,[8],29.8 µM (active)
same,Potency,[3],inactive
same,outcome,[4],inactive
same,Potency,[5],inactive
COC(=O)CC(C)CCC=C(C)C (stereo unspecified),Potency,[1],inactive
same,Potency,[6],inactive
C=CC(=C)CCC=C(C)C,Potency,[1],inactive
same,Potency,[2],inactive
same,Potency,[6],inactive
CC(=O)Oc1ccc(C2(c3ccc(OC(C)=O)cc3)C(=O)Nc3ccccc32)cc1,Potency,[1],inactive
same,Potency,[9],inactive
same,Potency,[2],inactive
CC1=C(/C=C/C(C)=C/C=C/C(C)=C/C(=O)Nc2ccc(O)cc2)C(C)(C)CCC1,Potency,[1],44.8 µM (active)
same,Potency,[8],9.44 µM (active) and 9.94 µM (active)
same,Potency,[2],inactive and 44.8 µM (active)
same,Potency,[3],23.9 µM (active) and 14.2 µM (active)
same,Potency,[5],inactive
same,Potency,[6],23.7 µM (active) and 44.4 µM (active)
same,Potency,[7],29.8 µM (active) and 28 µM (active)
C=C(C)C(=O)OCCC[Si](Cl)(Cl)Cl,Potency,[1],inactive
same,Potency,[8],inactive
same,Potency,[6],inactive
C[n+]1c2cc(N)ccc2cc2ccc(N)cc21 (tested in a mixture with another compound),Potency,[10],5.96 µM (active)
same,Potency,[9],1.68 µM (active)
same,Potency,[8],2.66 µM (active)
same,Potency,[5],inactive
NC(=O)c1nc(-c2cccc(-c3cc(F)ccc3OCC(F)(F)C(F)(F)F)c2)n[nH]1,Potency,[8],13.7 µM (active)
same,Potency,[2],21.9 µM (active)
same,Potency,[3],13.8 µM (active)
same,Potency,[5],inactive
same,Potency,[6],61.1 µM (active)
same,Potency,[7],61.1 µM (active)
CCO[Si](CCCSSSSCCC[Si](OCC)(OCC)OCC)(OCC)OCC,Potency,[8],38.6 µM (active)
same,Potency,[6],inactive
CC(=O)OC(OC(C)=O)c1ccc([N+](=O)[O-])o1,Potency,[9],5.54 µM (active)
same,Potency,[8],15.6 µM (active)
CN(C)CCCN1c2ccccc2Sc2ccc(C(F)(F)F)cc21,Potency,[10],7.5 µM (active)
same,Potency,[8],11.9 µM (active)
Clc1ccc(C(Cn2ccnc2)OCc2ccsc2Cl)c(Cl)c1 (stereo unspecified),Potency,[9],11.9 µM (active)
same,Potency,[8],13.3 µM (active)
same,Potency,[6],inactive
CCN(CC)c1ccc(N)cc1,Potency,[10],5.6 µM (active)
same,Potency,[8],4.45 µM (active)
same,Potency,[2],15.9 µM (active)
same,Potency,[6],22.3 µM (active)
O=C1NC2CCCCN2C12CCN(CCCN1c3ccccc3CCc3ccc(Cl)cc31)CC2 (stereo unspecified),Potency,[9],13.3 µM (active)
same,Potency,[8],13.3 µM (active)
